Source: PubChem BioAssay (National Center for Advancing Translational Sciences (NCATS))
Rows were chosen to be rich in hits. Some 7.2% of all compounds tested hit in one or more screens of this group.
HCV inhibitor: qHTS Assay for Inhibitors of Hepatitis C Virus (HCV); Huh7.5.1 HCVcc-Cre infection, luciferase reporter, 44 h; AID 651820, 2012; 340,000 compounds, 3.4% hits; Potency, µM (highest dose often 41.8 µM), usual class: inhibitors
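Infectious HCV cell culture screen: compound-treated cells (1,000/well, pre-plated 4 h) are infected with HCVcc-Cre at roughly 0.5 moi and grown 44 h. Infection is quantified by luciferase signal after 15 min substrate incubation at room temperature.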
FMDV inh: High Throughput Screening for Foot and Mouth Disease Virus Antivirals; FMDV antiviral cell-based qHTS; Potency, µM (titrated, usually from 57.9 µM), hits mostly inhibitors; 410,000 compounds, 1.2% hits; AID 1159524, 2015; calls by dose curve; tested in HEK293T cells; note: read-out not given here; nearly all actives have a fitted effect of over 45% in size
Sm TGR inh: qHTS Assay for the Inhibitors of Schistosoma Mansoni Peroxiredoxins | Schistosoma mansoni thioredoxin glutathione reductase (TGR), Q962Y6 | purified TGR, DTNB reduction, TNB absorbance 405 nm | Potency, µM (titrated, usually from 114 µM), most hits filed as inhibitors | 360,000 compounds, 3% hits | AID 485364, 2010; note: nearly all actives have a fitted effect of over 60% in size
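First, TGR (20 nM dispensed) and NADPH were mixed with compound. Second, a 15 min room-temperature incubation followed. Third, further NADPH and then DTNB were added to start the reaction. Finally, TNB absorbance was monitored kinetically.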
RE007 growth inh: qHTS Assay for Inhibitors of the HIV-1 protein Vpr. S. pombe RE007 Vpr strain, BacTiter-Glo ATP luminescence, 24 h. Potency, µM (titrated, usually from 92.2 µM), hits mostly inhibitors. 360,000 compounds, 0.21% hits; active = well fitted falling curve with a large enough effect; inconclusive = small, poorly fitted or top-dose-only effect; inactive = no such curve, though single readings can be large or run the other way; note: nearly all actives have a fitted effect of over 50% in size
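Fission yeast RE007 carrying one integrated HIV-1 vpr copy, seeded at OD 0.01 in PMG+AL medium with 23 nL pinned compound. Grown 24 h at 30 degrees; viability read by BacTiter-Glo luminescence after 5 min.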
MARV entry inh: qHTS for inhibitors of binding or entry into cells for Marburg Virus; Marburg virus pseudotyped entry inhibition, cell reporter; Potency, µM (highest dose often 37.8 µM), hits mostly inhibitors; 300,000 compounds, 1.8% hits; calls by dose curve; tested in HEK293 cells
Lassa entry inh: qHTS for Inhibitors of binding or entry into cells for Lassa Virus; Potency, µM (doses to about 37.9 µM), usual class: inhibitors; 300,000 compounds, 1.2% hits; Lassa virus pseudotype entry inhibition, cell reporter; calls by dose curve; tested in HEK293 cells; note: nearly all actives have a fitted effect of over 50% in size
Hits are given with their value; - = inactive; ? = inconclusive; . = no result given; ! = not active in a repeat; [ ] = dose if it differs, or a comment. Unless noted, calls come from the whole dose curve; as a rule, active = well fitted curve in the direction sought with a large enough effect; inconclusive = small, poorly fitted or top-dose-only effect, or another doubt; inactive = no such curve, though single readings can be large; an effect the other way counts as inactive or inconclusive.

SMILES	HCV inhibitor	FMDV inh	Sm TGR inh	RE007 growth inh	MARV entry inh	Lassa entry inh
Cc1cccc(NC(=O)CSc2nnc(-c3ccco3)c(-c3ccco3)n2)c1C	-	-	3.55µM	-	-	?
Cc1ccc(S(=O)(=O)CC(CN2CCOCC2)N2CCOCC2)cc1 (configuration not stated)	-	-	.	-	?	-
CCN(Cc1ccccc1)S(=O)(=O)c1ccc(C(=O)N(CCCN(C)C)c2nc3cc4c(cc3s2)OCCO4)cc1	11.2µM	?	-	-	?	?
COc1ccc(S(=O)(=O)N(CC(=O)Nc2ccc(OC)cc2OC)c2ccc(Cl)cc2)cc1	.	3.2µM	-	.	?	?
CCOc1ccc(NC(=O)CCc2c(C)nc3nc(-c4cc(OC)cc(OC)c4)nn3c2C)cc1	.	?	-	.	-	-
COc1ccc(C(=O)Sc2nncc3ccccc23)cc1	-	-	20µM	-	-	-
CC1=C(C(=O)O)N2C(=O)C(NC(=O)C(N)c3ccccc3)C2SC1 (configuration not stated)	.	-	.	.	.	.
CCN(Cc1ccccc1)S(=O)(=O)c1ccc(C(=O)N(CCCN(C)C)c2nc3ccc(F)cc3s2)cc1	?	-	-	-	?	?
CCCNC(=O)c1ccc(S(=O)(=O)c2ccc(OC)cc2)c([N+](=O)[O-])c1	?	?	2.24µM	-	?	?
CC1CCN(CC(O)COc2ccc(F)cc2)CC1 (configuration not stated)	-	-	-	-	.	.
CCOc1ccc2[nH]c(=O)c(CN(Cc3cccs3)C(CC)c3nnnn3C(C)(C)CC)cc2c1 (configuration not stated)	10µM	?	-	-	?	?
CC(C)ON(C(C(=O)NO)C(C)C)S(=O)(=O)c1ccc(-c2ccccc2)cc1 (configuration not stated)	.	-	.	.	.	.
CCN1C(=O)C2(C(C(=O)c3cc4ccccc4o3)=C(O)C(=O)N2CCCN(C)C)c2ccccc21 (configuration not stated)	-	-	?	-	-	?
Cc1ccc(C)c(NC(=O)c2nn(C)c3c2CS(=O)(=O)c2ccccc2-3)c1	.	-	-	.	-	-
O=C(NCCc1nnc2n1CCN(CC1CC=CCC1)CC2)c1ccc(F)cc1 (configuration not stated)	.	-	.	.	.	.
Cc1cc(C)nc(SCC(=O)Nc2ccc(N3CCOCC3)c(Cl)c2)n1	7.94µM	?	-	-	?	?
COC(=O)c1cc(NC(=O)c2oc(=O)c3ccccc3c2-c2ccccc2)cc(C(=O)OC)c1	.	-	-	.	-	-
C=CCn1c(C)cc(C(=O)COC(=O)c2ccc3c(c2)NC(=O)CS3)c1C	?	?	-	-	11µM	?
CCc1ccc(-n2c(CCC(=O)O)ccc2-c2cccs2)cc1	.	-	3.5µM	.	-	-
Cc1nn2c(NCCN(C)C)c3c(nc2c1-c1ccccc1)CCCC3	7.1µM	-	-	-	10µM	-
CN(C)CCC(c1ccccc1)c1ccccn1 (configuration not stated)	5µM!	-	-	-	?	-
COc1ccc(S(=O)(=O)NCc2nc(N3CCCC3)c3cccc(C)c3n2)cc1OC	.	-	.	.	.	.
Cc1cc2ccccc2nc1SCC(=O)N1CCCC1	1µM	-	-	-	-	-
Cc1ccc(NC(=O)C2CCCN(c3nnc(C)c4c(C)n(-c5ccccc5)nc34)C2)cc1Cl (configuration not stated)	.	-	-	.	.	-
Cc1ccccc1CS(=O)(=O)Cc1ccc(C(=O)NCc2ccco2)o1	-	-	56µM	-	-	-
SMILES	HCV inhibitor	FMDV inh	Sm TGR inh	RE007 growth inh	MARV entry inh	Lassa entry inh
Cc1cc(N/N=C/c2ccccc2)nc(N2CCOCC2)n1	?	-	-	-	1.58µM	-
Cc1cccc(-n2ncc3c2CCCC3NC(=O)Cc2c(C)noc2C)c1C (configuration not stated)	8.9µM	-	-	-	.	.
COc1ccc(CCNCc2c(OC)ccc3ccccc23)cc1OC	11µM	-	-	-	.	.
CC(C)Cc1nc2oc3c(NCc4cccnc4)ncnc3c2c2c1CCC2	?	-	-	-[3.69 µM]	?	-
O=C(NCc1ccccn1)c1ccc(CS(=O)(=O)Cc2ccc(Cl)cc2)o1	-	-	28µM	-	-	-
COc1ccc2nc(C)c3c(c2c1)OC(C(C)(Cl)Br)C3 (configuration not stated)	-	?	-	-	-	-
COc1ccc2cc(C(=O)NCc3ccco3)c(=O)oc2c1	-	-	-	-	-	-
Cc1ccc(-c2nc(-c3ccccn3)no2)cc1Cl	-	-	-	?	?	1.4µM
Cc1cccc(NC(=O)c2cc(CN3CCOCC3)on2)c1C	.	-	-	.	.	-
CCCCCCCCCCCCN1C/C(=C\C(=O)OCC)c2ccccc2S1(=O)=O	-	-	-	-	.	.
COc1ccc(CC(=O)N(C)c2ccccc2)cc1S(=O)(=O)N1CCOCC1	.	-	.	-	.	.
COC(=O)[C@@]1(C)[C@H]2C(=O)N(C)C(=O)[C@H]2[C@H]2CN=C(SCc3ccc(Cl)cc3)N21	4.5µM	-	.	-	.	.
CC1(C)Cc2c(c(N3CCOCC3)nc3sc4c(NCCN5CCOCC5)nnnc4c23)CS1	11µM	-	-	-	.	.
CCN(CC)CCNc1ccc(C)c2sc3ccc(O)cc3c(=O)c12	?	-	.	-	2.2µM	?
CC(C)=CCN1C(=O)[C@]2(O[C@H](COc3ccccc3)CC3=C2CCC3)c2ccccc21	.	.	.	.	-	.
C=C(C[C@@]1(C(=O)OC)C=C[C@@H](C)[C@H](c2ccccc2Br)N1C(=O)C(F)(F)F)c1ccccc1	.	.	.	.	-	.
CCCCCCCCCCCCCCC[C@@H](O)[C@H](CO)NC(=O)CCCCCCC	.	-[6.7 µM]	.	.	.	.
O=C(NCCc1ccccc1Cl)c1cc(COc2ccc(F)cc2F)on1	11.2µM	-	.	-	.	.
CCCCNc1ccc2c(c1)C1CC2CCN1C(=O)OCc1ccccc1 (configuration not stated)	?	-	.	-	.	.
C=CCOC(=O)C1=C(C)NC(C)=C(C(=O)OCC=C)C1c1ccco1	11µM	-	-	-	-	.
Cc1ccc(OCc2nnc(SCC(=O)c3ccccc3)n2Cc2ccco2)cc1	?	?	-	-	?	?
Cc1ccc(C)c(S(=O)(=O)Nc2ccc(O)c(Sc3ncn[nH]3)c2)c1	-	-	50µM	-	.	.
Cn1c(N=Nc2ccccc2)nc2ccccc21	?	-	-	16µM	?	?
CCOc1cc(Br)c(COc2ccc(C)nc2[N+](=O)[O-])cc1OCC	8.91µM	-	-	-	?	?
Cc1ccc(S(=O)(=O)Nc2ccc3c(c2)C(=O)N([C@H](C)CO)C[C@H](C)[C@@H](CN(C)C(=O)Nc2ccc(C(F)(F)F)cc2)O3)cc1	13µM	-	.	-	.	.
SMILES	HCV inhibitor	FMDV inh	Sm TGR inh	RE007 growth inh	MARV entry inh	Lassa entry inh
Cc1c(C(=O)c2ccccc2)c2ccccn2c1CCc1ccccn1	-	-	-	-	?	?
CC(C)(C)OC(=O)N[C@@H](Cc1ccccc1)c1nnc(S(=O)(=O)Cc2ccccc2)o1	.	.	0.63µM	.	.	.
Cc1nc(N2CCN(C(=O)c3ccco3)CC2)c2c3c(sc2n1)CCC3	?	?	?	-	10µM	?
CN(C(=O)Nc1cn(C)c(=O)c2ccccc12)c1ccccc1	.	-	-	.	.	-
Cc1ccc(/C=C/C(=O)OCC(=O)Nc2cccnc2Cl)o1	-	-	.	-	-	-
Cc1ccc(C)c(N2CCN(C(=O)C3CCN(Cc4nc(-c5cccc(Cl)c5)oc4C)CC3)CC2)c1	.	20µM	-	.	?	-
